Compound activity: PubChem BioAssay, several laboratories
This is a sample that favours compounds with a hit; in the whole collection about 32% have one here.
CYP2C19 inhib – blocks human cytochrome P450 2C19 | P33261 | CYP2C19 Supersomes, luciferin-H EGE luminescence, 30 min | inhibition, % at 5 µM | 21% of 96,000 active | AID 778;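 active = CYP2C19 inhibition above a set limit at 5 µM in the primary screen, cut at about 50% in these data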;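 also: plate controls were negative control wells for no effect and 2.5 mM tranylcypromine positive control for full effect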
PostGolgi yeast – growth inhibition of a yeast mutant, post-Golgi transport screen; post-Golgi transport phenotypic cell assay; inhibition, % at 10 µM; 0.9% of 98,000 active; AID 739;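 also: yeast cells grown in 1536-well plates; yeast grown about 18 h at 30C before absorbance read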
PostGolgi ctrl – yeast control strain growth, post-Golgi counter-screen; efflux-deficient yeast background strain, growth absorbance A615, 16 h; inhibition, % at 10 µM; 5% of 98,000 active
CYP2C9 activ – CYP2C9 (human) activation. P11712. AID 1024. recombinant CYP2C9, luciferin-H conversion, luminescence; active compounds read high; factor 1 = untreated enzyme, 0 = blocked. activation factor at 5 µM. 1.4% of 96,000 active;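 active = activation factor of 2 or more for CYP2C9 at a 5 µM dose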;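 also: 0 = sulfaphenazole-blocked wells and 1 = vehicle-only wells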
Target sequence (P11712 whole entry, looked up): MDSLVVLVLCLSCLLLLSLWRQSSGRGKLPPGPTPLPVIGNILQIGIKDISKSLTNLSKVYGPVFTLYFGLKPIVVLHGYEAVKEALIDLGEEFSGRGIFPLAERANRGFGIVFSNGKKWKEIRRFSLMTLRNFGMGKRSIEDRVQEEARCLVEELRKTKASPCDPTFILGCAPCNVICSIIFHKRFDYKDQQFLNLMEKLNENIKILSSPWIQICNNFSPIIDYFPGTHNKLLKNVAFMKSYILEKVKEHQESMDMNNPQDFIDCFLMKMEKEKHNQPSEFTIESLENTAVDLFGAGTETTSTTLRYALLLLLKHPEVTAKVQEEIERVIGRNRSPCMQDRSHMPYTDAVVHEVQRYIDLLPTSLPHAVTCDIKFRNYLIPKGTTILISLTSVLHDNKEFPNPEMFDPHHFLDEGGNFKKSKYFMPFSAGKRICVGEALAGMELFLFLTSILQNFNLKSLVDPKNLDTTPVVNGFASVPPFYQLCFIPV
CYP2C9 inh – human CYP2C9 inhibition; CYP2C9 Supersomes, luciferin-H conversion, luminescence; AID 777; inhibition, % at 5 µM; P11712; 20% of 96,000 active;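 active = blocking of liver enzyme CYP2C9 beyond about 50% at 5 µM, limit read from the data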
CYP2C19 act – activators of human cytochrome P450 2C19. P33261. AID 1025. recombinant CYP2C19, luciferin-H EGE luminescence; active compounds read high; 0 = fully inhibited enzyme, 1 = untreated enzyme. activation factor at 5 µM. 96,000 tested, under 10 active;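 active = activation factor of at least 2 at 5 µM in the primary screen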;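 also: 0 = wells with 2.5 mM tranylcypromine and 1 = vehicle-only wells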
The depositor's hits bear a star; / = no result given. Rule as the data show it, unless noted: active = inhibition above about 30%; inactive = the rest.

SMILES | CYP2C19 inhib | PostGolgi yeast | PostGolgi ctrl | CYP2C9 activ | CYP2C9 inh | CYP2C19 act
CCN(CC)C(=O)COc1ccc2oc(C)c(C(=O)OC)c2c1 | 22.0 | -0.6 | 11.1 | 0.6 | 39.5 | 0.8
CCOC(=O)c1ccc(NC(=S)NCCCN2CCCCC2)cc1 | 2.3 | 8.0 | 2.3 | 0.9 | 14.7 | 1
O=C(COc1ccccc1)N1CCN=C1SCc1cccnc1 | 26.9 | 6.9 | -13.3 | 0.9 | 9.9 | 0.7
Cc1cc(C(=O)CSc2nnc(-c3ccccc3)o2)c(C)n1CC1COc2ccccc2O1 (stereo not drawn) | 87.5* | 9.1 | 24.7 | 0.6 | 44.6 | 0.1
O=S1(=O)C=C(N2CCOCC2)c2ccccc21 | 8.4 | -0.8 | 8.9 | 0.8 | 23.1 | 0.9
CCN(CC)S(=O)(=O)c1ccc2oc(SCC3CN=C(c4ccc(OC)cc4)S3)nc2c1 (stereo not drawn) | 47.0 | -8.3 | -1.3 | 0.2 | 78.8* | 0.5
Nc1ccc(-n2ccnc2)cc1 | 57.5* | -2.6 | -7.9 | 0.5 | 51.6* | 0.4
CCN(CC)S(=O)(=O)c1cccc(C(=O)Oc2cccnc2)c1 | 14.0 | 4.7 | 20.3 | 0.9 | 10.6 | 0.9
COc1ccc(CCNC(=O)NC23CC4CC(CC(C4)C2)C3)cc1OC | 37.3 | -2.1 | 6.9 | 1.5 | -46.5 | 0.6
Cc1nn(Cc2ccc(C(=O)Nc3ccccc3C(F)(F)F)o2)c(C)c1Br | 90.9* | 0.9 | 34.4* | 0.6 | 35.2 | 0.1
O=C(O)C(=O)/C(=C\c1ccccc1)c1ccc2ccccc2n1 | 14.7 | -2.1 | 5.8 | 0.8 | 17.2 | 0.9
COCCOC(=O)C1=C(C)NC2=C(C(=O)CC(C)(C)C2)C1c1cccnc1 (stereo not drawn) | 34.6 | 7.5 | 3.5 | 0.9 | 5.2 | 0.7
COc1ccc(C)cc1S(=O)(=O)N(C)CC(=O)Nc1ccccc1 | 91.3* | -4.5 | 5.3 | 0.1 | 89.8* | 0.1
CC(C)C(=O)Nc1ccc2c(c1)nc(CCN1CCN(C)CC1)n2C | -7.0 | 7.1 | 7.5 | 1.1 | -7.5 | 1.1
CC1Cc2ccccc2N1C(=O)CSC1=NCCS1 (stereo not drawn) | 13.8 | -0.3 | 2.5 | 1.2 | -18.9 | 0.9
COC(=O)C(NC(=O)c1ccccc1C)(Nc1ncc(S(=O)(=O)c2ccc([N+](=O)[O-])cc2)s1)C(F)(F)F (stereo not drawn) | 42.7 | 11.4 | 1.6 | 0.4 | 60.4* | 0.6
O=S(=O)(Cc1ccccc1)NCC1CCCO1 (stereo not drawn) | 7.9 | 4.8 | -9.7 | 1.1 | -8.3 | 0.9
Cc1ccc(SCC(=O)NCCN2C(=O)CSC2=O)c(C)c1 | / | 2.6 | 4.2 | / | / | /
O=C(C1CCCN(S(=O)(=O)c2cccc3nonc23)C1)N1CCN(c2cccc(Cl)c2)CC1 (stereo not drawn) | 37.0 | 0.7 | 44.8* | 0.6 | 43.4 | 0.6
CCCCCCn1c(NCC)nc2c1c(=O)n(C)c(=O)n2C | 16.0 | 7.6 | 8.0 | 2.8* | -175.3 | 0.8
CN1CCN(S(=O)(=O)c2ccc(NC(=O)c3ccc(Br)s3)cc2)CC1 | 51.8* | 12.0 | 11.2 | 0.4 | 59.4* | 0.5
C=CCn1c(SCC(=O)Nc2nccs2)nnc1-c1ccco1 | 85.3* | -2.8 | -11.1 | 0.8 | 22.2 | 0.1
CCC1CCCCN1C(=O)COC(=O)c1cc2ccccc2cc1O (stereo not drawn) | 53.3* | -2.9 | 5.2 | 1.2 | -21.9 | 0.5
COC(=O)/C(=C1/Oc2cc3c(cc2S1)OCO3)C(F)(F)F | -1.5 | -6.1 | 4.7 | 1.1 | -7.4 | 1
CC1=CC(C)(C)N(S(=O)(=O)c2ccc(C)cc2)c2ccccc21 | 44.0 | -6.7 | 32.1* | 0.4 | 61.6* | 0.6
SMILES | CYP2C19 inhib | PostGolgi yeast | PostGolgi ctrl | CYP2C9 activ | CYP2C9 inh | CYP2C19 act
Cc1ccc(S(=O)(=O)NCC(=O)N(CC(=O)NCC2CCCO2)C2CCCC2)cc1 (stereo not drawn) | 14.4 | 0.2 | 8.1 | 0.8 | 21.5 | 0.9
CSc1nsc(/C=C/Nc2ccc(C)cc2)c1C#N | 7.0 | 11.9 | -0.3 | 0.7 | 27.1 | 0.9
Cc1ccc(S(=O)(=O)c2n[nH]n3c2nc(=O)c2ccccc23)cc1 | -5.4 | -4.7 | 27.3 | 0.1 | 93.5* | 1.1
COc1ccc(-c2nsc(SCC(=O)Nc3cc(C)on3)n2)cc1 | 42.3 | 8.2 | 1.1 | 0.5 | 54.0* | 0.6
CCN(CC)C(=O)c1sc(NC(=O)c2cc(-c3ccc(C)s3)nc3ccccc23)c(C(=O)OC)c1C | -1.4 | -6.4 | 5.5 | 0.5 | 50.8* | 1
CN(C)CCCN1C(=O)C(=O)/C(=C(/O)c2ccncc2)C1c1ccccc1 (stereo not drawn) | 3.3 | / | / | 0.9 | 6.7 | 1
COc1ccc(NC(=O)C=C(C)C)cc1Cl | 58.2* | 2.5 | -6.0 | 0.9 | 13.6 | 0.4
Cc1ccc(Cn2c(CN(C)Cc3ccccc3)nc3c2c(=O)n(C)c(=O)n3C)cc1 | 78.5* | 0.2 | 37.9* | 0.1 | 93.5* | 0.2
